This is part of a sample that, as a whole, favours compounds with a hit. Of some 83,000 tested, about 20% had one in any assay.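 In brief: 96-well plates, 48 h treatment, single concentration, percent growth endpoint.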 Calls of active or inactive are those of the source.

In the test the test system is HOP-62 NSCLC. Nature of the test: NCI-60 one-dose screen, 48 h (100 = growth as untreated, 0 = no growth, -100 = all killed). To be noted: 10 µM. How it is done:
Growth inhibition of the HOP-62 human Non-Small Cell Lung tumor cell line is measured as a screen for anti-cancer activity. Cells are grown in 96 well plates and exposed to the test compound for 48 hours. Compounds are tested at a single concentration, which is 10^-5 M for most compounds. The reported endpoint is percent growth (GI% or GIPRCNT), where numbers from 0 - 100% represent growth inhibition, and numbers from -100% - 0 represent cell death. For example, a value of 40 represents 60% growth inhibition. A value of 0 means no net growth occurred over the course of the experiment. A value of -40 indicates 40% of cells at the beginning of the experiment died by the end of the experiment. A value of -100 means all cells are dead at the end of the experiment.
NCI-60 Human Tumor Cell Lines Screen was performed using the standard one-dose NCI protocol, which is described in more detail at https://dtp.cancer.gov/discovery_development/nci-60/default.htm.
Compounds with GIPRCNT values below 10 were considered active. Activity score was based on GIPRCNT using the following formula: […]
Score is 0 for GIPRCNT values of 100 or above, 50 for GIPRCNT values of 0, and 100 for GIPRCNT values of -100.
Take `COCCNCC(O)Cn1c2ccc(Cl)cc2c2cc(Cl)ccc21` (stereo not given): the growth was 17% (inactive). In the case of `COc1ccc(C2=NNC(c3sc(Cl)nc3Cl)C2)cc1` (stereo not given) it was 72.5% (inactive). In the case of `FC(F)(F)c1ccc(-c2cnc(Br)nc2NC2CCCCCC2)cc1` it was 53.5% (inactive); in that of `c1ccc(C2CCCCC2)c(OCCCCCN2CCNCC2)c1`, 78.9% (inactive); in that of `Cc1[nH]nc2c(=S)[nH]c(=O)[nH]c12`, 105% (inactive). In the case of `COc1cc(-c2cc(-c3ccc(C)cc3)nc3nc(N)[nH]c(=O)c23)ccc1Oc1ccnc2cc(Cl)ccc12` it was 98.4% (inactive). As for `COc1cc(-c2nc3ccc(C)cc3[nH]2)ccc1OCC(=O)N=Nc1c(O)[nH]c2ccccc12`, the growth was -49.4% (active). In the case of `C/C(=N\NC(N)=S)C(C)(C)O` it was 104% (inactive); in that of `COc1cc(-c2cc(/C=C/C(C)=O)[nH]n2)cc(OC)c1OC`, 84.2% (inactive); in that of `CCN(CC)CC(O)CNc1ccnc2cc(Cl)c(Cl)cc12` (stereo not given), 88.9% (inactive). In the case of `CCCCCc1cc[n+](CC(=O)c2ccc(Cl)cc2)cc1` it was 92.7% (inactive); in that of `CCc1c(C)[nH]c(=O)c(C(N)=O)c1C#N`, 96.7% (inactive); in that of `COc1ccc(C2C=C(c3ccc(Cl)c(Cl)c3)N=C3SC(C)=CN32)cc1` (stereo not given), 99.5% (inactive). In the case of `COc1ccccc1CNCCCN1C(=O)c2ccc3c4c(ccc(c24)C1=O)C(=O)N(CCCNCCNCCCN)C3=O` it was 40.4% (inactive); in that of `CCC1(C)OC(=O)NC1=O` (stereo not given), 71.1% (inactive). `N#Cc1c2c([nH]c(=O)c1C(N)=O)CCCCC2`: the growth was 92.4% (inactive). Take `CCOC(=O)c1ccc(N(C=O)CCC(=O)CCl)cc1`: the growth is 29.8% (inactive). In the case of `CCc1c(C(=O)NCc2c(O)ccc3cccc(O)c23)[nH]c(C)c1C(C)=O` it was 59% (inactive).

With `CCOC(=O)C1=C(Nc2ccc(OC)cc2)C(N)=NC1=N`, the growth is 52.4% (inactive).

Take `Cc1ccc2nc3[nH]c(=O)[nH]c(=O)c3c(N)c2c1`: the growth is 84.3% (inactive). In the case of `CNC(=O)c1cc(Oc2ccc(NC(=O)Nc3ccc(Cl)c(OC(C)C)c3)c(F)c2)ccn1` it was 69.3% (inactive); in that of `COc1cc(NS(C)(=O)=O)ccc1Nc1c2ccc(Cl)cc2nc2c(OC)cccc12`, -14.3% (active); in that of `COc1ccc2nc(NC(=O)Nc3c(F)cccc3F)sc2c1`, 106% (inactive). For `CC[C@@]1(C(N)=O)CC2C=CC1C2` (stereo not given in full), the growth was 111% (inactive).

As to `CC1=CC2OC34COC3CC(OC(=O)C(F)(F)F)C4(C)C2(C)CC1` (stereo not given), the growth was 97.4% (inactive). As for `CC(C)CCN(CCCNc1c2c(nc3cc(Cl)ccc13)CCCC2)CCC(C)C`, the growth is 77.9% (inactive).

For `NC(=O)C12C(=O)NC(=O)C1(C(=O)O)C21CCCC1` (stereo not given), the growth was 110% (inactive). In the case of `COc1cc(CSc2nc3ccc(C)cc3c(=O)n2-c2ccccc2)cc(OC)c1OC` it was 37.8% (inactive); in that of `CCc1ccc(Nc2cc(C)nc3nc(C)nn23)cc1`, 26.8% (inactive). In the case of `O=C(Nc1cccc(-c2nc3ccccc3[nH]2)c1)c1cccc(NC(=O)c2ccco2)c1` it was 73.2% (inactive); in that of `Fc1ccc2[nH]c3c(NCCCN4CCOCC4)ncnc3c2c1`, 32.7% (inactive). On to `COC(=O)CCCCCCCCC(C)c1ccc(C(C)=O)cc1` (stereo not given), for which the growth is 100% (inactive).

Regarding `CCCCCCCCCCCCCC[n+]1ccc(C)cc1`, the growth was -39.2% (active). In the case of `COc1ccc(C2CC(c3ccc(-c4ccccc4)cc3)=NN2c2ccc(S(N)(=O)=O)cc2)cc1` (stereo not given) it was 90.8% (inactive); in that of `CC(C)C(C)C(N)C(=O)O` (stereo not given), 89.9% (inactive). Regarding `COc1cc(C(c2c[nH]c3ccccc23)N2CCCC2)ccc1OCc1ccccc1` (stereo not given), the growth is 90.3% (inactive).

Take `CCOc1nc(-c2ccccc2)cc2c(O)c(C(=O)N/N=C/c3ccc(OC)cc3)[nH]c(=O)c12`: the growth is 105% (inactive). In the case of `CC(=O)Nc1ccc(Sc2ccc(NC(C)=O)cc2)cc1` it was 70.7% (inactive); in that of `CCC(CCNc1cc(OC)cc2cccnc12)CN1C(=O)c2ccccc2C1=O` (stereo not given), 102% (inactive). As to `CCN(CC)CCn1c(=N)n(CC(O)c2ccc(Cl)c(Cl)c2)c2ccccc21` (stereo not given), the growth was 85.3% (inactive).

Values taken from PubChem BioAssay (NCI).
